Growth inhibition data for ten molecules are collected here from PubChem BioAssay (NCI).

This is part of a sample that, as a whole, favours compounds with a hit. Of some 79,000 tested, about 15% had one in any assay. Values without a mark were called inactive. Active and inactive are the calls of the source. Cut-off read from the data, not from the text of the source: active = growth inhibition above about 70%; inactive = the rest.

A short description of assay [1]: NCI Yeast Anticancer Drug Screen. Data for the rad50 strain (AID 155).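 Note: 0% = growth of vehicle-only cultures of the same strain.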 To be noted: S. cerevisiae rad50 strain growth inhibition, hits give high values. The essentials:
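Vehicle-treated cultures provide the reference for the growth inhibition reported for compound-exposed, repair-deficient yeast.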

Assay [2] can be described thus: NCI Yeast Anticancer Drug Screen. Data for the mec2-1 strain (AID 157). As to conditions: S. cerevisiae mec2-1 strain, hits give high values. The essentials:
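Strain: mec2-1 (DNA repair/cell cycle alteration). Compound exposure, then growth measured; inhibition expressed relative to vehicle.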

Assay [3] in a line: NCI Yeast Anticancer Drug Screen. Data for the sgs1 mgt1 strain (AID 161).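 Note: 0% = growth of cultures given vehicle only.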 To be noted: S. cerevisiae sgs1 mgt1 strain, hits give high values. The essentials:
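Inhibition of yeast growth, normalised to vehicle-treated controls, is reported for a strain bearing genetic alterations in DNA damage repair.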

Assay [4] in a line: NCI Yeast Anticancer Drug Screen. Data for the cln2 rad14 strain (AID 165).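 Note: 0% = growth equal to vehicle treated cultures.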 As to conditions: S. cerevisiae cln2 rad14 strain, hits give high values. The essentials: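 Compounds are applied to the cln2 rad14 yeast strain, and growth is then compared with that of vehicle-treated cultures to give inhibition.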
A short description of assay [5]: NCI Yeast Anticancer Drug Screen. Data for the bub3 strain (AID 167). As to conditions: S. cerevisiae bub3 mutant strain, hits give high values. Put shortly: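 Mutant yeast screening strain plus compound; vehicle-treated cultures serve as the 0% inhibition reference.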
Assay [6] can be described thus: NCI Yeast Anticancer Drug Screen. Data for the mlh1 rad18 strain (AID 175). As to conditions: S. cerevisiae mlh1 rad18 strain growth inhibition, hits give high values. The essentials: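 Read-out is yeast growth inhibition, calculated against vehicle-only controls. The compound was applied to a strain engineered with DNA damage repair alterations.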
The mark [7] stands for this setting: at 5.0 µM (retest, dose inferred, filed as 0.5).
Setting [8] is: at 50.0 µM (retest, dose inferred, filed as 5.0).

Consider `Cc1ccc(S(=O)(=O)N/N=C/Cc2ccccc2)cc1`, for which the growth inhibition in assay [1] (setting [7]) is 2%; in assay [1] (setting [8]), 96% (active); in assay [1] (at 50.0 µM), 87.5% (active); in assay [2] (setting [7]) it was -13%; in assay [2] (setting [8]) it was 98% (active); in assay [2] (at 50.0 µM), 7%. For the same molecule, the growth inhibition is 3% in assay [3] (setting [7]); 98% (active) in assay [3] (setting [8]); 79.8% (active) in assay [3] (at 50.0 µM); -3% in assay [4] (setting [7]); 95% (active) in assay [4] (setting [8]); 11.6% in assay [4] (at 50.0 µM). The growth inhibition in assay [5] (setting [7]) was -5%; in assay [5] (setting [8]) it was 97% (active); in assay [5] (at 50.0 µM) it was 12.1%; in assay [6] (setting [7]), 28%; in assay [6] (setting [8]) it was 98% (active); in assay [6] (at 50.0 µM), 85.3% (active).

Consider `ON=C(CC(O)(C(F)(F)Cl)C(F)(F)Cl)CC(O)(C(F)(F)Cl)C(F)(F)Cl`, for which the growth inhibition in assay [1] (setting [7]) was 50%; in assay [1] (setting [8]), 99% (active); in assay [1] (at 50.0 µM), 99.7% (active); in assay [2] (setting [7]), 69%; in assay [2] (setting [8]), 100% (active); in assay [2] (at 50.0 µM), 99.6% (active). The growth inhibition in assay [3] (setting [7]) was 37%; in assay [3] (setting [8]), 99% (active); in assay [3] (at 50.0 µM), 99.5% (active); in assay [4] (setting [7]), 68%; in assay [4] (setting [8]) it was 99% (active); in assay [4] (at 50.0 µM) it was 99.5% (active). Further, the growth inhibition was 23% in assay [5] (setting [7]); 100% (active) in assay [5] (setting [8]); 99.8% (active) in assay [5] (at 50.0 µM); 62% in assay [6] (setting [7]); 99% (active) in assay [6] (setting [8]); 99.5% (active) in assay [6] (at 50.0 µM).

As for `Oc1cccc2c(Br)ccnc12`, the growth inhibition is -5% in assay [1] (setting [7]); 100% (active) in assay [1] (setting [8]); 87% (active) in assay [1] (at 50.0 µM); -21% in assay [2] (setting [7]); 99% (active) in assay [2] (setting [8]); 92% (active) in assay [2] (at 50.0 µM). The growth inhibition is -33% in assay [3] (setting [7]); 99% (active) in assay [3] (setting [8]); 85% (active) in assay [3] (at 50.0 µM); -5% in assay [4] (setting [7]); 99% (active) in assay [4] (setting [8]); 87.8% (active) in assay [4] (at 50.0 µM). In addition, the growth inhibition in assay [5] (setting [7]) was -29%; in assay [5] (setting [8]), 99% (active); in assay [5] (at 50.0 µM) it was 87.2% (active); in assay [6] (setting [7]) it was 15%; in assay [6] (setting [8]), 99% (active); in assay [6] (at 50.0 µM), 81.8% (active).

Consider `CN(C)c1ccc(/C=C/c2nc3ccccc3s2)cc1`, for which the growth inhibition in assay [1] (setting [7]) is 8%; in assay [1] (setting [8]), 79% (active); in assay [1] (at 50.0 µM), 3.1%; in assay [2] (setting [7]) it was 14%; in assay [2] (setting [8]), 60%; in assay [2] (at 50.0 µM) it was 23.6%. The growth inhibition in assay [3] (setting [7]) was -3%; in assay [3] (setting [8]) it was 91% (active); in assay [3] (at 50.0 µM) it was 4.3%; in assay [4] (setting [7]), -3%; in assay [4] (setting [8]) it was 14%; in assay [4] (at 50.0 µM), 36.4%. In addition, the values for the growth inhibition in assay [5] (setting [7]), in assay [5] (setting [8]) and in assay [5] (at 50.0 µM) were -3%, 1% and -2.45%, respectively.

Consider `CSC(=S)n1nc(-c2cccs2)c(N=Nc2ccc(Cl)cc2)c1C(F)(F)F`, for which the growth inhibition in assay [1] (setting [7]) was 29%; in assay [1] (setting [8]) it was 63%; in assay [1] (at 50.0 µM) it was 83.8% (active); in assay [2] (setting [7]), 1%; in assay [2] (setting [8]), 86% (active); in assay [2] (at 50.0 µM), 93.4% (active). For the same molecule, the growth inhibition was 20% in assay [3] (setting [7]); 75% (active) in assay [3] (setting [8]); 46.5% in assay [3] (at 50.0 µM); 14% in assay [4] (setting [7]); 49% in assay [4] (setting [8]); 65.4% in assay [4] (at 50.0 µM). Further, the growth inhibition was 14% in assay [5] (setting [7]), 87% (active) in assay [5] (setting [8]) and 75.3% (active) in assay [5] (at 50.0 µM).

With `C[n+]1c2ccc(Cl)cc2nc2cc(-c3ccccc3)ccc21`, the growth inhibition in assay [1] (setting [7]) was 15%; in assay [1] (setting [8]), 98% (active); in assay [1] (at 50.0 µM), 98.6% (active); in assay [2] (setting [7]) it was 23%; in assay [2] (setting [8]), 99% (active); in assay [2] (at 50.0 µM) it was 99% (active). The growth inhibition is 32% in assay [3] (setting [7]); 99% (active) in assay [3] (setting [8]); 98.9% (active) in assay [3] (at 50.0 µM); 7% in assay [4] (setting [7]); 98% (active) in assay [4] (setting [8]); 98.2% (active) in assay [4] (at 50.0 µM). Further, the growth inhibition is 54% in assay [5] (setting [7]); 98% (active) in assay [5] (setting [8]); 98.9% (active) in assay [5] (at 50.0 µM); 39% in assay [6] (setting [7]); 98% (active) in assay [6] (setting [8]); 98.6% (active) in assay [6] (at 50.0 µM).

Turning to `NCCCN1c2ccccc2Sc2ccc(Cl)cc21`, the growth inhibition in assay [1] (setting [7]) was -7%; in assay [1] (setting [8]) it was 75% (active); in assay [1] (at 50.0 µM), -10.7%; in assay [2] (setting [7]) it was 12%; in assay [2] (setting [8]) it was 58%; in assay [2] (at 50.0 µM) it was -25.5%. Further, the growth inhibition is 10% in assay [3] (setting [7]); 83% (active) in assay [3] (setting [8]); 13.4% in assay [3] (at 50.0 µM); 0% in assay [4] (setting [7]); 20% in assay [4] (setting [8]); -25.7% in assay [4] (at 50.0 µM). Further, the growth inhibition in assay [5] (setting [7]) is -1%; in assay [5] (setting [8]), 37%; in assay [5] (at 50.0 µM), 71.9% (active); in assay [6] (setting [7]), 17%; in assay [6] (setting [8]) it was 98% (active); in assay [6] (at 50.0 µM), 18.1%.

Regarding `C/C(=N/NC(=S)NCc1ccccc1)c1ncccn1`, the growth inhibition in assay [1] (setting [7]) is -6%; in assay [1] (setting [8]), 98% (active); in assay [1] (at 50.0 µM), 98.8% (active); in assay [2] (setting [7]), 14%; in assay [2] (setting [8]), 98% (active); in assay [2] (at 50.0 µM) it was 98.9% (active). The growth inhibition was 2% in assay [3] (setting [7]); 98% (active) in assay [3] (setting [8]); 99% (active) in assay [3] (at 50.0 µM); 7% in assay [4] (setting [7]); 98% (active) in assay [4] (setting [8]); 97.8% (active) in assay [4] (at 50.0 µM). Also, the growth inhibition in assay [5] (setting [7]) was -23%; in assay [5] (setting [8]), 98% (active); in assay [5] (at 50.0 µM), 98.5% (active); in assay [6] (setting [7]) it was 3%; in assay [6] (setting [8]) it was 98% (active); in assay [6] (at 50.0 µM) it was 98.9% (active).

Turning to `S=C(Nc1ccc(Cl)c(Cl)c1)N1c2ccccc2-n2cccc2C1c1cccnc1` (centres undefined), the growth inhibition in assay [1] (setting [7]) is 49%; in assay [1] (setting [8]), 99% (active); in assay [1] (at 50.0 µM), 80.8% (active); in assay [2] (setting [7]) it was 46%; in assay [2] (setting [8]), 99% (active); in assay [2] (at 50.0 µM), 84.5% (active). Besides, the growth inhibition in assay [3] (setting [7]) was 59%; in assay [3] (setting [8]), 94% (active); in assay [3] (at 50.0 µM) it was 85% (active); in assay [4] (setting [7]), 91% (active); in assay [4] (setting [8]) it was 94% (active); in assay [4] (at 50.0 µM), 84.7% (active). Also, the growth inhibition is 72% (active) in assay [5] (setting [7]); 89% (active) in assay [5] (setting [8]); 84% (active) in assay [5] (at 50.0 µM); 45% in assay [6] (setting [7]); 100% (active) in assay [6] (setting [8]); 87.8% (active) in assay [6] (at 50.0 µM).

Consider `CC(=O)Oc1c([N+](=O)[O-])cc(-c2ccccc2)cc1[N+](=O)[O-]`, for which the growth inhibition is 18% in assay [1] (setting [7]); 99% (active) in assay [1] (setting [8]); 78.2% (active) in assay [1] (at 50.0 µM); 20% in assay [2] (setting [7]); 100% (active) in assay [2] (setting [8]); 56.1% in assay [2] (at 50.0 µM). Besides, the growth inhibition in assay [3] (setting [7]) was 21%; in assay [3] (setting [8]), 99% (active); in assay [3] (at 50.0 µM), 66.3%; in assay [4] (setting [7]), 9%; in assay [4] (setting [8]), 99% (active); in assay [4] (at 50.0 µM) it was 47.5%. Moreover, the growth inhibition is 21% in assay [5] (setting [7]); 99% (active) in assay [5] (setting [8]); 62.1% in assay [5] (at 50.0 µM); 6% in assay [6] (setting [7]); 99% (active) in assay [6] (setting [8]); 84.6% (active) in assay [6] (at 50.0 µM).
